TIM10 inh = TIM10 yeast growth inhibition; S. cerevisiae TIM10 strain growth, BacTiter-Glo luminescence, 24 h; inhibition, % at 10 µM; 1.4% of 330,000 active; AID 463195;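 active means inhibition of 40% or more at the single tested concentration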;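 further: wild-type TIM10 isogenic control strain grown at permissive 25 °C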
Yeast superoxide = caloric restriction mimetics inhibiting age-related superoxide in yeast. 0.18% of 330,000 active. S. cerevisiae aged cells, superoxide DHE fluorescence; hits give low values. superoxide response (% of plate mean), % at 10 µM;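 active means superoxide response under a set limit, about three screen SD below normal, cut at about 65% in these data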;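 further: yeast aged for seven days with compound at 30 °C before DHE staining; 100% = average MFI of all compound-treated wells on the plate with controls excluded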
NLRP3 yeast inh = blocks the NALP3 inflammasome reconstituted in yeast | Yeast reconstituted NLRP3/ASC/caspase-1, beta-gal luminescence, 24 h | inhibition, % at 10 µM | 0.39% of 330,000 active | AID 2825;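 active means inhibition of 50% or more; inactive means inhibition below 50%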;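 further: plate controls were induced DMSO wells for no effect and uninduced yeast grown without galactose for full effect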
tim23-1 inh = tim23-1 yeast growth inhibition. S. cerevisiae tim23-1 growth, BacTiter-Glo luminescence, 24 h. inhibition, % at 20 µM. 1.3% of 330,000 active. AID 463212;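 active means growth inhibition of the mutant yeast at or above 50%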;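 further: temperature-sensitive mutant grown at 25 °C; plate controls were DMSO-treated mutant yeast for no effect and medium wells lacking yeast for full effect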
tim10-1 inh = inhibits growth of tim10-1 mutant yeast. AID 463190. 2.2% of 330,000 active. S. cerevisiae tim10-1 ts strain growth, BacTiter-Glo, 24 h. inhibition, % at 20 µM;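 active means inhibition of at least 40%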;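 further: mutant grown at 25 °C; 0% = DMSO wells with yeast and 100% = wells holding no yeast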
tim10-1 confirm = confirmation of tim10-1 mutant yeast growth inhibitors | AID 463213 | 56% of 7,400 active | S. cerevisiae tim10-1 ts strain growth, BacTiter-Glo, 24 h | shares compounds with tim10-1 inh | inhibition, % at 20 µM;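 active means inhibition of yeast growth at or above a set limit in either of two repeat tests at 20 µM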;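 further: tim10-1 mutant grown at permissive 25 °C to find synthetic lethal compounds; 0% = DMSO yeast wells and 100% = medium wells without yeast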
tim10 confirm = confirmation of TIM10 yeast growth inhibitors; inhibition, % at 10 µM; shares compounds with TIM10 inh; S. cerevisiae tim10 strain growth, BacTiter-Glo luminescence, 24 h; 63% of 4,600 active;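 active means inhibition of yeast growth at or above a set limit in either of two replicates at 10 µM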;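 further: this counterscreen used the strain with wild-type TIM10; 0% = yeast with DMSO and 100% = medium wells lacking yeast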
tim23-1 conf = tim23-1 yeast growth inhibition, confirmed. shares compounds with tim23-1 inh. S. cerevisiae tim23-1 growth, BacTiter-Glo luminescence, 24 h. inhibition, % at 20 µM. 83% of 4,400 active;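 active means inhibition above about 39% in either of two replicate wells at 20 µM, limit read from the data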;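 further: temperature-sensitive tim23-1 mutant grown at 25 °C; 0% = DMSO wells with yeast and 100% = medium wells without yeast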
* hit, by the source's call; . = no result shown. This is a sample that favours compounds with a hit; in the whole collection about 3.8% have one here.

SMILES | TIM10 inh | Yeast superoxide | NLRP3 yeast inh | tim23-1 inh | tim10-1 inh | tim10-1 confirm | tim10 confirm | tim23-1 conf
Cc1nc(N)sc1N=Nc1ccc(Br)cc1 | 60* | 122 | 28 | 48 | 44* | 29* | 58* | .
COc1ccc(-c2nc(SCc3ccccc3)n(C(=O)c3ccco3)n2)cc1 | 3 | 102 | 18 | 12 | 7 | . | . | .
Oc1ccccc1N=Cc1c(O)ccc2ccccc12 | 38 | . | 28 | 66* | 42* | 30 | . | 79*
N/C(=N\OC(=O)C1CCCCC1)c1ccc(Br)cc1 | 45* | 106 | 8 | 68* | 61* | 55* | 66* | 75*
COc1ccc(NC(=O)CCCC(=O)OCC(=O)c2cccc(OC)c2)cc1 | 4 | 98 | 12 | -5 | -4 | . | . | .
Oc1c(Br)cc(Br)cc1/C=N/c1nccs1 | 29 | 76 | 13 | 75* | 46* | 34* | . | 90*
Cc1c(C2(O)CCCCC2)[nH]c2cc(C(F)(F)F)ccc12 | 25 | 72 | 31 | 56* | 42* | 22 | . | 64*
Cc1onc(-c2ccccc2)c1C(=O)Nc1ccc(S(=O)(=O)N2CCOCC2)cc1 | 4 | 99 | 9 | 14 | 23 | . | . | .
CC(C)Cn1nc(C(=O)Nc2nnc(C3CC3)s2)c2ccccc2c1=O | 20 | 104 | 26 | 52* | 47* | 29* | . | 41*
Cc1ccc(SCCNS(=O)(=O)c2ccc3c(c2)OCCO3)cc1 | 51* | 113 | 19 | 55* | 52* | 42* | -6 | 53*
O=c1c2c([N+](=O)[O-])cc([N+](=O)[O-])cc2sn1-c1ccc(Br)cc1 | 19 | 94 | 14 | 54* | 85* | 93* | . | 70*
COc1c(O)c(O)c2oc(-c3ccccc3)cc(=O)c2c1OC | 40* | 83 | 42 | 59* | 50* | 33* | 31* | 56*
COc1cc(C(=O)N/N=C/c2coc3ccc(Cl)cc3c2=O)ccc1O | 35 | 99 | 12 | 81* | 52* | 8 | . | 49*
Cc1ccc(-c2ccnc(-c3ccc(O)cc3)n2)cc1 | 34 | 110 | 3 | 28 | 35 | . | . | .
Cc1ccc(NC(=O)C(C)c2ccc([N+](=O)[O-])cc2)cc1Cl (stereo unspecified) | 59* | 103 | 12 | 51* | 58* | 59* | 48* | 61*
COc1ccc(/C=N/NC(=O)C(=O)/C=C2\NC3(CCCC3)Cc3ccccc32)cc1 | 37 | 84 | 9 | 54* | 42* | 31* | . | 36
O=C(NC(=S)Nc1cccc(C(F)(F)F)c1)c1ccc2nonc2c1 | 27 | 98 | 17 | 56* | 51* | 22 | . | 63*
CCOC(=O)C1=CN(Cc2cccc(Br)c2)S(=O)(=O)NC1C (stereo unspecified) | 0 | 116 | . | 44 | 25 | . | . | .
CCOn1c(=O)c(-c2cccs2)[n+]([O-])c2ccccc21 | 35 | 88 | 11 | 62* | 57* | 41* | . | 68*
Cc1cccc(S(=O)(=O)NNC(=O)Cc2cccn2C)c1 | -4 | 109 | -2 | 2 | 12 | . | . | .
O=C(NCC1COc2ccccc2O1)Nc1ccccc1F (stereo unspecified) | 24 | 94 | 25 | 29 | 9 | . | . | .
CC(C)[C@H](NC(=O)C1CCCC1)c1nc2ccccc2[nH]1 | 1 | 91 | -9 | 10 | 1 | . | . | .
Cc1cccnc1NC(=O)c1csnn1 | -9 | 97 | -12 | 16 | 21 | . | . | .
COCCN(C(=O)CNC(=O)c1cccs1)C(C(=O)NC(C)(C)C)c1ccccc1 (stereo unspecified) | 7 | 101 | -16 | 0 | 18 | . | . | .
COc1cccc(C(c2c(C)[nH]n(-c3ccccc3)c2=O)c2c(C)[nH]n(-c3ccccc3)c2=O)c1OC | 32 | 96 | -27 | 63* | 52* | 33* | . | 55*
SMILES | TIM10 inh | Yeast superoxide | NLRP3 yeast inh | tim23-1 inh | tim10-1 inh | tim10-1 confirm | tim10 confirm | tim23-1 conf
C/C(=N\NC(=S)Nc1cc(S(=O)(=O)N2CCOCC2)ccc1Cl)c1ccccc1F | 44* | 104 | 31 | 61* | 41* | 37* | -9 | 42*
NC(=O)N=Nc1c2[nH]c3ccccc3nc-2c2ccccc12 | 52* | 94 | 42 | 56* | 44* | 45* | 62* | 52*
COc1ccccc1-c1ccc(SCc2ccc(F)cc2)nn1 | -6 | 105 | 35 | 21 | 17 | . | . | .
CC(C)C(=O)NCc1cc(-c2ccccc2)no1 | -18 | 94 | 10 | -7 | -15 | . | . | .
O=S(=O)(c1ccccc1)N1CCN(c2ccnc3cc(Cl)ccc23)CC1 | 16 | 89 | 2 | 63* | 58* | 53* | . | 66*
COC(=O)c1ccc(C)c(NC(=O)CN(c2ccccc2)S(=O)(=O)N(C)C)c1 | 17 | 96 | 1 | 9 | 9 | . | . | .
Cc1cc2c(=O)n(Cc3ccco3)c(SCC(=O)c3ccc(Cl)s3)nc2s1 | 3 | 112 | 3 | -3 | 9 | . | . | .
CCOC(=O)c1sc2nc(NC(=O)C(C)(C)C)sc2c1C | 41* | 89 | 37 | 63* | 55* | 31* | 44* | 57*
S=c1[nH]nc(COc2ccccc2)n1/N=C/c1ccc(Br)cc1 | 9 | 98 | 24 | 17 | 33 | . | . | .
Cc1ccc(C(=O)NNC(=S)NC(=O)c2ccccc2)cc1 | 25 | 203 | 47 | 21 | -4 | . | . | .
N/C(CS(=O)(=O)c1ccc(F)cc1)=N\O | -14 | 94 | 4 | 0 | -19 | . | . | .
CN1C(=O)c2ccc(C(=O)Nc3nccs3)cc2C1=O | 0 | 122 | 5 | 12 | -2 | . | . | .
COc1ccc2c(c1)-c1nc(NC(=O)c3ccco3)sc1CC2 | 25 | 105 | 16 | 57* | 58* | 53* | . | 61*
N#C/C(=C\c1cccnc1)C(=O)Nc1ccc(Cl)cc1 | 61* | 91 | 14 | 76* | 61* | 26 | 38* | 66*
CN(C)c1ccc(/C=N/n2c(COc3ccccc3)n[nH]c2=S)cc1 | 13 | 120 | 19 | 20 | 3 | . | . | .
O=S(=O)(/N=C(\Sc1ccc(Cl)cc1)c1ccccc1)c1ccccc1 | 34 | 92 | 4 | 55* | 45* | 40* | . | 81*
Cc1cc(C)n2nc(C(=O)OCC(=O)N(CC(C)C)C3CCS(=O)(=O)C3)nc2n1 (stereo unspecified) | -16 | 93 | 20 | -7 | -18 | . | . | .
Cn1c(SCC(=O)Nc2nc(C(C)(C)C)cs2)nnc1C1CC1 | 0 | 110 | 2 | 14 | 6 | . | . | .

High-throughput results (PubChem BioAssay)
